Screening data: PubChem, several laboratories
In the library only some 1.4% were active in any assay of this set; here they are far more common.
ugtP null kill: compounds lethal to S. aureus RN4220 ugtP deletion mutant | 330,000 compounds, 0.54% hits | OD600 growth, 16 h | growth inhibition, % (test concentration not listed); in the data active means growth inhibition above about 68%;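 further: plate controls were untreated wells for no effect and antibiotic for full effect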
Sa RN4220 lethal: kills Staphylococcus aureus RN4220; S. aureus RN4220 growth, OD600, 16 h; inhibition, % (concentration not given with the values); 330,000 compounds, 0.33% hits; AID 1259311; in the data active means inhibition above about 85%;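 further: plate controls were untreated cells for no effect and reference antibiotic for full effect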
BJeLR lethal: BJeLR cell viability loss; 300,000 compounds, 0.17% hits; inhibition, % (no concentration beside the values); BJeLR (HRASV12) viability, CellTiter-Glo ATP luminescence, 48 h; AID 1554; in the data active means inhibition above about 50%
VHR inh abs: DUSP3 (human) phosphatase inhibition. inhibition, % at 13.3 µM. AID 1654. recombinant VHR phosphatase, pNPP absorbance. P51452. 290,000 compounds, 0.52% hits; in the data active means inhibition above about 50%
Target sequence (P51452 whole entry, looked up): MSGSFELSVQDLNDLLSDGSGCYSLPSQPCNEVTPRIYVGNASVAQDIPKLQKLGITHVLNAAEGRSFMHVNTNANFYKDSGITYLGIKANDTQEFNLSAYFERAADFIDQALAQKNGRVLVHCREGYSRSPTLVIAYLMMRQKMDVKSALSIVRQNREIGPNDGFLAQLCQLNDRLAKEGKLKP
SARS 3CLpro inh: SARS-CoV 3CLpro protease inhibition | P0C6X7 | recombinant SARS-CoV 3CLpro, quenched FRET peptide cleavage | inhibition, % at 6 µM | 290,000 compounds, 0.14% hits | AID 1706; in the data active means inhibition above about 12%
PrPC TRFRET: cell surface PrPC inhibition, primary TR-FRET screen; 370,000 compounds, 0.43% hits; TR-FRET read-out; P04156; inhibition, % at 13.8 µM; in the data active means inhibition above about 24%; further: 0% = median of the test wells and 100% = reference compound wells
The depositor's hits bear a star; . = not tested or not shown.

SMILES	ugtP null kill	Sa RN4220 lethal	BJeLR lethal	VHR inh abs	SARS 3CLpro inh	PrPC TRFRET
CCOC(=O)CSc1nnc2n(Cc3ccccc3)c(=O)c3c4c(sc3n12)CCC4	-11	-5	.	52*	5	-5
O=Cc1coc2ccc3ccccc3c2c1=O	19	4	-15	56*	1	13
COc1ccc(C2CC(=O)C=C(c3ccc(C(=O)O)cc3)C2)cc1OC (centres undefined)	2	8	.	.	.	.
CCN(CC)c1ccc(Nc2nc(N3CCOCC3)c3ccccc3n2)cc1	-9	-3	12	19	-1	20
CCN1/C(=C/c2ccc3cc(C)ccc3[n+]2CC)Sc2ccccc21	100*	100*	.	-4	-19	-10
O=C(CC1CC=CCC(Cc2ccc(F)cc2)C(=O)OC(c2ccccc2)CNC1=O)NC(CO)Cc1ccccc1 (centres undefined)	2	8	.	.	.	.
Cc1noc(C)c1NC(=O)Nc1ccc2c(c1)C(=O)N(C(C)CO)CC(C)C(CN(C)C(=O)NC1CCCCC1)O2 (centres undefined)	-2	4	.	.	.	.
O=C(O)CC1c2ccccc2S(=O)(=O)N1C1CCCCC1 (centres undefined)	2	7	.	.	.	.
Cc1cc(=O)[nH]c(N2CCN(Cc3ccccc3)CC2)n1	9	2	-2	3	-4	0
C=C(C)C1CC=C(C)C(=NNC(=O)CCc2ccccc2)C1 (centres undefined)	4	2	.	.	.	.
Cc1cccc(NC(=O)CCC2CCN(C(=O)c3ccc(C)s3)CC2)c1	-5	-1	3	60*	1	3
O=C(c1ccco1)N(Cc1ccc([N+](=O)[O-])cc1)c1ccc(Br)cc1	12	-1	3	26	13*	4
O=C(Nc1cccc(NC(=O)c2c(F)cccc2F)n1)c1c(F)cccc1F	4	5	-5	34	-2	2
CCOC(=O)[C@]12Cc3cc(Cl)ccc3[C@H]1N(C1CCCCC1)C(=O)c1cc(OC)ccc12	.	.	.	.	.	47*
O=C(c1cnc2c(c1)COc1ccc(Cl)cc1-2)c1ccccc1O	14	7	.	50*	-1	-2
Cc1ccc(NC(=S)Nc2ccc(Cl)c(Cl)c2)c(OC(F)F)c1	100*	100*	8	5	-1	9
CC(C)CC(NC(=O)c1nc[nH]c1C(=O)NCc1ccccc1)C(=O)OC(C)(C)C (centres undefined)	-6	3	.	.	.	.
COc1ccc(-c2cc(=O)oc3c(O)c(O)ccc23)cc1	-23	3	-9	59*	-1	-15
O=C(N/N=C/c1cc([N+](=O)[O-])ccc1N1CCNCC1)c1ccc([N+](=O)[O-])cc1	.	.	-9	52*	-5	-37
CCCc1ccc(-c2ccc(-c3noc(-c4ccncc4)n3)cc2)nc1	14	-6	-1	-13	4	6
CC(C)(C)C(=O)CSc1ncnc2c1cnn2Cc1ccccc1	15	1	-5	20	5	15
CC(=O)[C@]1(O)Cc2c(O)c3c(c(O)c2[C@@H](O[C@H]2C[C@H](N)[C@H](O)[C@H](C)O2)C1)C(=O)c1ccccc1C3=O	.	.	82*	.	.	.
Cc1oc2ccc(OC(=O)N(C)C)cc2c1C(=O)OC(C)C	11	8	5	3	2	-6
CCCN1CCC(=O)N([C@H](COc2ccccc2)c2ccccc2)CC1	.	.	-1	55*	-1	-5
COC(=O)NN=Cc1ccc([N+](=O)[O-])s1	14	20	.	.	.	.
O=C(Nc1ccc(N2CCOCC2)cc1)c1cccc(-n2cnnc2)c1	4	4	-8	53*	-1	3
COc1ccc(-c2cc(-c3ccccc3)[n+](C)c(-c3ccccc3)c2)cc1	-1	-1	10	22	-1	-12
O=C(Nc1cccc(NC(=O)c2cccc(F)c2)n1)c1cccc(F)c1	19	90*	-17	10	5	-4
Cc1ccc(NC(=S)N2CCCCCC2)c(C)c1	3	3	1	53*	-3	-5
CC(=O)c1sc(NC(=O)C2COc3ccccc3O2)nc1C (centres undefined)	-11	-1	6	25	-6	41*
